USP1-UAF1 inh – USP1/UAF1 (human) deubiquitinase inhibition; O94782; recombinant USP1/UAF1, Ub-Rhodamine cleavage fluorescence; Potency, µM (titrated, usually from 57.1 µM), without a hit: top-dose activity change, negative = inhibition, actives largely listed as inhibitors; 390,000 tested, 0.23% active; AID 743255; note: potency is the fitted concentration of half-maximal effect; nearly all actives have a fitted effect of over 60% in size
Target sequence (O94782 whole entry, looked up): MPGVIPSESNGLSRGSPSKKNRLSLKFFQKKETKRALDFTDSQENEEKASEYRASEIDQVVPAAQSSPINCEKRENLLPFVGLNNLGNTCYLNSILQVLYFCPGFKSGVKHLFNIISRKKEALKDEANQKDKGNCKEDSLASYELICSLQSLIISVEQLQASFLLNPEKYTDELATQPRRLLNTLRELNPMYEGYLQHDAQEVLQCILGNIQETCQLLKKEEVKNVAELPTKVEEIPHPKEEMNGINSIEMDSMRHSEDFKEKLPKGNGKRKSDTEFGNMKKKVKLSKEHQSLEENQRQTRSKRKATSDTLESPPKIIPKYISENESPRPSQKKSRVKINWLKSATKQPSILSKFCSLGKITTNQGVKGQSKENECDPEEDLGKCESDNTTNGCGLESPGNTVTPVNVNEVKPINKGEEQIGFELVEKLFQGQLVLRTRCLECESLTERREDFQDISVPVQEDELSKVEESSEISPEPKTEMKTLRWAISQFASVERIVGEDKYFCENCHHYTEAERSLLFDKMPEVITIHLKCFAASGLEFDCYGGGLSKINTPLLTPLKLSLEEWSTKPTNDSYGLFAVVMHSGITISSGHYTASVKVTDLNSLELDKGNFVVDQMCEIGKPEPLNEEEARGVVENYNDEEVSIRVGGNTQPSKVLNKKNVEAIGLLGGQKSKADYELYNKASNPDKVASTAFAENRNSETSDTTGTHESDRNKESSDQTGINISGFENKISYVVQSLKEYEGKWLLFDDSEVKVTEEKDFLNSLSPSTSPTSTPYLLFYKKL
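1 nM enzyme complex + cpd, 15 min RT; start with Ub-Rho 150nM final; kinetic fluorescence ex 480/em 540, 6 reads q60 s. Buffer 50mM HEPES pH 7.8, 0.5mM EDTA, 0.1 mg/ml BSA, 1mM TCEP, 0.01% Tween-20.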
Tau fibril ThT – inhibitors of human tau fibril formation, thioflavin T binding; AID 1460; P10636; 270,000 tested, 2.1% active; recombinant tau K18 P301L, heparin-induced fibrillization, ThT fluorescence; Potency, µM (doses to about 57.4 µM), for inactives: top-dose activity, negative = inhibition, most hits filed as inhibitors; note: potency is the fitted concentration of half-maximal effect; nearly all actives have a fitted effect of over 55% in size
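Heparin-induced fibrillization of the P301L-mutant K18 repeat-domain fragment of human tau was followed by ThT binding in quantitative high-throughput format.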
Tau FP inhib – inhibitors of human tau fibril formation; 280,000 tested, 0.39% active; P10636; K18 P301L tau heparin fibrillization, Alexa594 FP, 6 h; Potency, µM (titrated, usually from 57.7 µM), for the others: top-dose activity, negative = inhibition, actives largely listed as inhibitors; AID 1468; note: potency is the fitted concentration of half-maximal effect; nearly all actives have a fitted effect of over 55% in size
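Human K18 P301L fragment (15 uM unlabeled plus 0.24 uM Alexa 594-labeled) in 100 mM sodium acetate pH 7 with compound, aggregation induced by 20 uM heparin for 6 hr at 37 C. ThT (30 uM) added for 1 hr, then Alexa 594 FP read.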
Coupling enz – counter-screen for Giardia aldolase inhibitors: coupling enzyme system; 290,000 tested, 0.67% active; coupling enzyme system counterscreen, AmpLite Red fluorescence; AID 2472; activity change, negative = inhibition, % at 58.2 µM, hits read low; in the data active = activity change below about -30%
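First, compound is pin-transferred into glyceraldehyde-3-phosphate coupling-enzyme reagent at 57.5 uM final and held 10 min at RT. Next, substrate, coupling system and AmpLite Red are added. After 20 min RT, fluorescence (525/598 nm) is read.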
Tau fluor cs – counter-screen for tau fibril formation inhibitors | tau K18 P301L Alexa594 fluorescence, heparin fibrillization | Potency, µM (highest dose often 57.7 µM), for the others: top-dose activity change, negative = decrease | 280,000 tested, 0.93% active; note: potency is the fitted concentration of half-maximal effect; nearly all actives have a fitted effect of over 55% in size
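Human tau K18 P301L (15 uM unlabeled, 0.24 uM Alexa 594-labeled) in 100 mM sodium acetate pH 7 with 20 uM heparin, 6 hr at 37 C. ThT 30 uM added, 1 hr ambient; Alexa 594 FP and total fluorescence read at 555/632 nm.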
The depositor's hits bear a star; [ ] = dose if it differs, or a comment. Rows were chosen to be rich in hits. Some 2.3% of all compounds tested hit in one or more screens of this group. Unless noted, calls come from the whole dose curve; as a rule, active = well fitted curve in the direction sought with a large enough effect; inconclusive = small, poorly fitted or top-dose-only effect, or another doubt; inactive = no such curve, though single readings can be large; an effect the other way counts as inactive or inconclusive. % is set by controls: 0 for no effect and ±100 for the full control effect.

Results for CCN1/C(=C/c2cc[n+](CCCS(=O)(=O)[O-])c3ccccc23)Sc2ccccc21 ?
USP1-UAF1 inh: -8.6%; Tau fibril ThT: inconclusive; Tau FP inhib: -6.8%; Coupling enz: 1.2; Tau fluor cs: 8.0%

Results for N=C1/C(=C\c2ccc(-c3cccc(C(=O)O)c3)o2)C(=O)N=C2SC=C(c3ccccc3)N12 ?
USP1-UAF1 inh: -12.6%; Tau fibril ThT: 2.51µM*; Tau FP inhib: 7.6%; Coupling enz: -0.4; Tau fluor cs: -8.4%

Results for CCN(CC)S(=O)(=O)c1nnc(NC(=O)COc2ccccc2F)s1 ?
USP1-UAF1 inh: -13.2%; Tau fibril ThT: inconclusive; Tau FP inhib: -5.9%; Tau fluor cs: inconclusive

How did CNc1ccc(Br)cc(C(=O)/C=C/c2cccc(OC)c2OC)c1=O do in these assays?
USP1-UAF1 inh: -11.2%; Tau fibril ThT: 14.1µM*; Tau FP inhib: inconclusive; Coupling enz: -32.4*; Tau fluor cs: inconclusive

What do the screens show for `N#C/C(=C\c1cc(Cl)c(OCc2ccc(Cl)cc2)c(Cl)c1)C(N)=O`?
Tau fibril ThT: inconclusive; Tau FP inhib: -5.0%; Coupling enz: -1.9; Tau fluor cs: -10.9%

How did Cc1cc(C)n2nc(CNC(=O)c3cccc(N(C)C)c3)nc2n1 do in these assays?
USP1-UAF1 inh: -15.7%; Tau fibril ThT: inconclusive; Tau FP inhib: -13.9%; Tau fluor cs: -4.0%

Results for CC1=NN(c2ccccc2)C(=O)C1N=Nc1ccccc1 (configuration not stated) ?
USP1-UAF1 inh: -22.5%; Tau fibril ThT: inconclusive; Tau FP inhib: 3.7%; Coupling enz: 0.2; Tau fluor cs: -9.7%

Results for Cc1[nH]c2ccccc2c1/C=N/NC(=O)CCC(=O)NCc1ccccc1 ?
USP1-UAF1 inh: -17.0%; Tau fibril ThT: inconclusive; Tau FP inhib: 9.0%; Coupling enz: -20.9; Tau fluor cs: inconclusive

How did Nc1cccc2cnccc12 do in these assays?
USP1-UAF1 inh: -23.7%; Tau fibril ThT: -13.4%; Tau FP inhib: -5.5%; Coupling enz: -37.6*; Tau fluor cs: -8.3%

How did Cc1ccc(C(=O)NCCc2ccc(S(N)(=O)=O)cc2)cc1-n1cnc2cccnc21 do in these assays?
USP1-UAF1 inh: -6.5%; Tau fibril ThT: 5.5%; Tau FP inhib: -2.2%; Tau fluor cs: 1.8%

Results for Nc1nc(C2CCOCC2)cs1 ?
USP1-UAF1 inh: -28.5%; Tau fibril ThT: -8.5%; Tau FP inhib: -3.7%; Coupling enz: 0.5; Tau fluor cs: -10.3%

What do the screens show for `Cc1nn(CCC(=O)Nc2cc(F)ccc2F)c(=O)c2nn(-c3ccccc3)c(C)c12`?
USP1-UAF1 inh: -13.0%; Tau fibril ThT: -4.0%; Tau FP inhib: -6.3%; Tau fluor cs: -11.3%

Results for CC(/C=C/c1ccc(N(C)C)cc1)=N/N=C1/NC(=O)CC(C(=O)Nc2ccc(Cl)cc2)S1 (configuration not stated) ?
USP1-UAF1 inh: -16.2%; Tau fibril ThT: 7.94µM*; Tau FP inhib: -3.0%; Coupling enz: 0.7; Tau fluor cs: 8.91µM*[quencher]

How did CCOC(=O)c1c(C)[nH]c(C)c1S(=O)(=O)N1CCCC(C(=O)NCc2ccc(N(C)C)cc2)C1 (configuration not stated) do in these assays?
USP1-UAF1 inh: -25.1%; Tau fibril ThT: -0.3%; Tau FP inhib: inconclusive; Tau fluor cs: -14.2%

What do the screens show for `CC(=O)Nc1ccc(Nc2nc3c(S(=O)(=O)c4cc(C)ccc4C)nnn3c3ccsc23)cc1`?
USP1-UAF1 inh: -19.0%; Tau fibril ThT: -16.5%; Tau FP inhib: 0.2%; Tau fluor cs: -27.7%

How did Cc1cc(-c2nn(-c3ccccc3F)cc2CN2CCCC(O)C2)c(C)s1 (configuration not stated) do in these assays?
USP1-UAF1 inh: -1.3%; Tau fibril ThT: -8.1%; Tau FP inhib: 5.5%; Coupling enz: -0.9; Tau fluor cs: -10.8%

What do the screens show for `COc1ccc2nc(-n3c(O)c(C4=c5ccccc5=NC4=O)[nH]c3=S)sc2c1`?
USP1-UAF1 inh: inconclusive; Tau fibril ThT: 2.24µM*; Tau FP inhib: inconclusive; Coupling enz: 1.6; Tau fluor cs: 8.91µM*[quencher]

How did CN1C(=O)/C(=C2/C=Cc3ccccc3N2CCCS(=O)(=O)O)SC1=S do in these assays?
USP1-UAF1 inh: inconclusive; Tau fibril ThT: 25.1µM*; Tau FP inhib: 5.5%; Coupling enz: -10.0; Tau fluor cs: -18.1%

How did COc1ccc(C)cc1-n1cnc2cc(C(=O)NC3CCCCCC3)ccc21 do in these assays?
USP1-UAF1 inh: -16.5%; Tau fibril ThT: inconclusive; Tau FP inhib: -12.1%; Tau fluor cs: -18.8%

What do the screens show for `CCOC(=O)C1=C(CN2CCN(c3ccccc3F)CC2)NC(=O)NC1c1ccc(Cl)cc1` (configuration not stated)?
USP1-UAF1 inh: -24.5%; Tau fibril ThT: -2.2%; Tau FP inhib: 2.0%; Tau fluor cs: -10.4%

How did CCC1CN(C(=O)N2CCC(C(=O)Nc3ccccc3F)CC2)c2ccccc2O1 (configuration not stated) do in these assays?
USP1-UAF1 inh: -2.9%; Tau fibril ThT: -6.0%; Tau FP inhib: 3.4%; Tau fluor cs: 2.51µM*[quencher]

How did Cc1ccc(-c2c3c([nH]c(=S)c2C#N)CCCC3)o1 do in these assays?
USP1-UAF1 inh: -20.1%; Tau fibril ThT: 22.4µM*; Tau FP inhib: inconclusive; Coupling enz: -18.4; Tau fluor cs: -15.2%

What do the screens show for `CCCCN1C(=O)/C(=C/C=C2/CC(C)(C)CN2C)SC1=S`?
USP1-UAF1 inh: 22.4µM*; Tau fibril ThT: inconclusive; Tau FP inhib: 12.3%; Coupling enz: 0.9; Tau fluor cs: -29.4%

Results for Cc1nn(-c2ccccc2)c2sc(C(=O)Nc3cccc(Br)c3)cc12 ?
USP1-UAF1 inh: -9.4%; Tau fibril ThT: inconclusive; Tau FP inhib: 7.94µM*; Tau fluor cs: inconclusive

Results for COc1ccccc1[C@H]1C(c2ccccc2)=NN(c2ccccc2)[C@@H]1CO ?
USP1-UAF1 inh: -13.4%; Tau fibril ThT: inconclusive; Tau FP inhib: 15.5%[81.3 µM]; Coupling enz: -3.1; Tau fluor cs: 31.6µM*[quencher]

Results for COc1cccc(-c2ccc3c(N)c(C(=O)Nc4ccccc4C)sc3n2)c1 ?
USP1-UAF1 inh: -35.1%; Tau fibril ThT: inconclusive; Tau FP inhib: -3.9%; Tau fluor cs: 8.91µM*[quencher]

Results for CCOc1ccc2c(c1)C(C)=CC(C)(C)N2 ?
USP1-UAF1 inh: inconclusive; Tau fibril ThT: -15.0%; Tau FP inhib: -12.4%; Coupling enz: -0.3; Tau fluor cs: -18.0%

Results for COCCNC(=O)c1ccc2c(c1)NC(=O)C(CS(=O)(=O)Cc1ccc(F)cc1Cl)N2 (configuration not stated) ?
USP1-UAF1 inh: -22.0%; Tau fibril ThT: inconclusive; Tau FP inhib: inconclusive; Tau fluor cs: 2.8%

Results for C=CCn1cccc(/C=C/C(=O)c2ccc(C(C)(C)C)cc2)c1=S ?
USP1-UAF1 inh: -23.5%; Tau fibril ThT: 20µM*; Tau FP inhib: 15.8%; Coupling enz: 2.1; Tau fluor cs: -11.0%

What do the screens show for `CCN(CC)c1ccc(NC(=O)CCc2nc3cccnc3n2Cc2cccs2)c(C)c1`?
USP1-UAF1 inh: 1.7%; Tau fibril ThT: -17.1%; Tau FP inhib: 3.3%; Tau fluor cs: -18.2%

Results for Cc1ccc(C)n1-c1ccc(N2CCOCC2)cc1 ?
USP1-UAF1 inh: -18.0%; Tau fibril ThT: 8.91µM*; Tau FP inhib: -14.9%; Coupling enz: -18.5; Tau fluor cs: -8.5%

Results for Cn1c2nc(=O)[nH]c(=O)c-2cc2ccccc21 ?
USP1-UAF1 inh: -15.3%
